In PubChem BioAssay (NCATS) one finds Potency data, which are given here for 40 molecules.

Records with an inconclusive call do not appear. Active and inactive are the calls of the source. Calls follow the shape of the dose curve; as a rule, active = well fitted cell-killing curve with a large enough effect; inconclusive = small, poorly fitted or top-dose-only effect, or effect the other way; inactive = no such curve, though single readings can be large or run the other way.
Potency is read from the fitted curve at half-maximal effect.

This assay can be described thus: Quantitative High-Throughput drug screen in 47 multiple myeloma cell lines against the NCATS MIPE library collection: H1112_PLB cell viability assay (AID 1918967; also: nearly all actives have a fitted effect of over 30% in size). As to conditions: H1112 myeloma cells viability, ATP luminescence, 48 h; series mostly up to 45.8 µM. An excerpt: PI: Beverly A. Mock Ph.D.
Laboratory of Cancer Biology and Genetics,
Center for Cancer Research, National Cancer Institute,
National Institute of Health, Bethesda, Maryland
Drug resistance and disease progression are common in multiple myeloma (MM) patients, underscoring the need for new therapeutic combinations. […] We hypothesized that effective combinations would reduce MYC expression and enhance p16 activity. […] These preclinical data identify potentially useful drug combinations for evaluation in drug-resistant MM and reveal potential mechanisms of combined drug sensitivity.
Described herein is the primary MIPE qHTS used to cherrypick compounds. Validated compounds were then further tested for potential synergistic activiy.
[1] Peat TJ, Gaikwad SM, Dubois W, Gyabaah-Kessie N, Zhang S, Gorjifard S, Phyo Z, Andres M, Hughitt VK, Simpson RM, Miller MA, Girvin AT, Taylor A, Williams D, D'Antonio N, Zhang Y, Rajagopalan A, Flietner E, Wilson K, Zhang X, Shinn P, Klumpp-Thomas C, McKnight C, Itkin Z, Chen L, Kazandijian D, Zhang J, Michalowski AM, Simmons JK, Keats J, Thomas CJ, Mock BA. Drug combinations identified by high-throughput screening promote cell cycle transition and upregulate Smad pathways in myeloma. Cancer Lett. 2023 Aug 1;568:216284. doi: 10.1016/j.canlet.2023.216284. Epub 2023 Jun 24. PMID: 37356470; PMCID: PMC10408729.
SEQUENCE No. (e.g., 1, 2, 3, etc.); […] (e.g., Cells, Incubation, Reagent, etc.); VALUE and DESCRIPTION.
1; Cells; 5 uL; white, solid bottom 1536-well Greiner assay plate.
2; Compounds; 23 nL; Kalypsis pin tool (Wako USA) equipped with a 1536-well pin head to transfer to the assay plates.
3; Incubation; 48 hours; 37C incubation.
4; Reagent;5uL; CellTiter Glo (Promega).
5; Detector; 425V; Luminescence; Viewlux PerkinElmer.
NOTES (numbers refer to Sequence numbers above)
1. The cell-based screening methods employed in this study were like those previously published. Briefly, the corresponding myeloma cell lines were screened in 1,536-well plates with 500 cells, 5-uL per well for inhibition of cell viability (assessed by measuring ATP levels with CellTiterGlo).
2. NCATS MIPE 4.0 library of approved and investigational drugs were added using the Kalypsis pin tool. Wells treated with DMSO only for 100% viability and media only wells for 0% viability were used as controls.
3. The assay plates were covered and incubated for 48 hours in a 37C, 5% CO2 incubator with controlled humidity.
4. After 48 hours, CellTilter-GloTM luminescent substrate mix (Promega) reagent was added to the assay plate and plates we incubated for 5 min at room temperature.
5. Signal was measured as median relative luminescence units on a ViewLux (PerkinElmer) multiplate reader.
[1] Heske CM, Davis MI, Baumgart JT, Wilson K, Gormally MV, Chen L, Zhang X, Ceribelli M, Duveau DY, Guha R, Ferrer M, Arnaldez FI, Ji J, Tran HL, Zhang Y, Mendoza A, Helman LJ, Thomas CJ. Matrix Screen Identifies Synergistic Combination of PARP Inhibitors and Nicotinamide Phosphoribosyltransferase (NAMPT) Inhibitors in Ewing Sarcoma. Clin Cancer Res. 2017 Dec 1;23(23):7301-7311. doi: 10.1158/1078-0432.CCR-17-1121. Epub 2017 Sep 12. PMID: 28899971; PMCID: PMC6636827.
For the molecule `CNC(=O)c1c(F)cccc1Nc1nc(Nc2cc3c(cc2OC)CCN3C(=O)CN(C)C)nc2[nH]ccc12`, the Potency is 1.87 µM (active).
Next, `CN(C1CCc2c(c3ccccc3n2CC(=O)O)C1)S(=O)(=O)c1ccc(F)cc1` (stereo not given): “inactive”; `CC(C)Nc1cc(C(F)(F)F)cc2nc(NC(=O)c3cccnc3)nn12`: “inactive”.
With `COc1cc(C(=O)NS(=O)(=O)c2ccccc2C)ccc1Cc1cn(C)c2ccc(NC(=O)OC3CCCC3)cc12` the figure was 20.9 µM (active); with `CC(=O)Nc1nc(C)c(-c2ccc(Cl)c(S(=O)(=O)NCCO)c2)s1`, 1.48 µM (active).
On to `Cc1cc(CN2CCN(c3c(Br)cnc4nc(-c5ccc(N6CCN(C)CC6)cc5)[nH]c34)CC2)no1`, for which the Potency is 10.5 µM (active).
Consider `COc1ccc(-n2nc(C(N)=O)c3c2C(=O)N(c2ccc(N4CCCCC4=O)cc2)CC3)cc1`, for which the Potency result was “inactive”.
For `Cc1cc(N2CCOCC2)cc2[nH]c(-c3c(NC[C@@H](O)c4cccc(Cl)c4)cc[nH]c3=O)nc12`, the Potency was 0.166 µM (active).
With `COc1cc2ncn(-c3cc(OCc4ccccc4C(F)(F)F)c(C(N)=O)s3)c2cc1OC` the figure was 7.43 µM (active).
Next, `O=C(Nc1cc(C(F)(F)F)cc(C(F)(F)F)c1)c1cc(Cl)ccc1O`: 1.87 µM (active); `COc1cc2c(Oc3ccc(NC(=O)C4(C(=O)Nc5ccc(F)cc5)CC4)cc3F)ccnc2cc1OCCCN1CCOCC1`: 16.6 µM (active); `COc1cc(OC2CCN(C)CC2)ccc1Nc1ncc2c(n1)n(C1CCCC1)c(=O)n2C`: 14.8 µM (active).
With `CCCCc1nc2cc(C=CC(=O)NO)ccc2n1CCN(CC)CC` the figure was 1.87 µM (active); with `NC(=O)Nc1cc(-c2cccc(F)c2)sc1C(=O)N[C@H]1CCCNC1`, 1.48 µM (active); with `Cc1nc2ccc(CN(C)c3ccc(C(=O)N[C@@H](CCC(=O)O)C(=O)O)s3)cc2c(=O)[nH]1`, “inactive”.
Take `CC[C@@]1(O)C(=O)OCc2c1cc1n(c2=O)Cc2cc3cc(O)ccc3nc2-1`: the Potency is 0.148 µM (active).
Turning to `NCC(=O)Nc1ccc(-n2nc(C(F)(F)F)cc2-c2ccc3c(ccc4ccccc43)c2)cc1`, the Potency is 20.9 µM (active).
Next, `CC(C)c1nn(-c2c(Cl)cccc2Cl)c2nc(Cc3ccc(OCCO)cc3)[nH]c(=O)c12`: 0.235 µM (active); `CC(C)(C)c1cc(C(C)(C)C)c(NC(=O)c2c[nH]c3ccccc3c2=O)cc1O`: “inactive”; `Cn1cc(-c2[nH]c3cc(NC(=O)[C@H](N)C4CCCCC4)cc4c3c2C=NNC4=O)cn1`: 0.935 µM (active).
As to `C=C1C(=CC=C2CCC[C@]3(C)[C@@H]([C@H](C)C=C[C@H](C)C(C)C)CC[C@@H]23)C[C@@H](O)C[C@@H]1O`, the Potency was 2.35 µM (active).
Next, `C1=CCOCc2cc(ccc2OCCN2CCCC2)Nc2nccc(n2)-c2cccc(c2)OCC1`: 5.26 µM (active); `COc1ccc(CC2SC(=O)NC2=O)cc1C(=O)NCc1ccc(C(F)(F)F)cc1` (stereo not given): “inactive”; `CCCCN1CCC(CNC(=O)c2c3n(c4ccccc24)CCCO3)CC1`: 9.35 µM (active).
For the molecule `CC(C)c1ccccc1Cc1cc(C(=O)Nc2ccc(S(=O)(=O)c3ccccc3C(C)(C)C)cc2)c(O)c(O)c1O`, the Potency was 6.62 µM (active).
With `CCNC(=O)Nc1ccc2ncc(Nc3ccc(C)cc3)nc2n1` the figure was 5.9 µM (active).
In the case of `CN(c1ncccc1CNc1nc(Nc2ccc3c(c2)CC(=O)N3)ncc1C(F)(F)F)S(C)(=O)=O`, the Potency was 5.9 µM (active).
In the case of `Cc1ccc(C(=O)Nc2ccc(CN3CCN(C)CC3)c(C(F)(F)F)c2)cc1C#Cc1cnc2cccnn12`, the Potency was 2.09 µM (active).
With `COc1cc(C)c(Sc2cnc(NC(=O)c3ccc(CNC(C)C(C)C)cc3)s2)cc1C(=O)N1CCN(C(C)=O)CC1` (stereo not given) the figure was 14.8 µM (active).
On to `O=C(c1ccc(Nc2nccc(-c3cc4ccccc4s3)n2)cc1)N1CCC(N2CCCC2)CC1`, for which the Potency is 7.43 µM (active).
With `CC1(O)CC(c2nc(-c3ccc4ccc(-c5ccccc5)nc4c3)c3c(N)nccn23)C1` (stereo not given) the figure was 23.5 µM (active); with `O=C(O)C1(Cc2cccc(Nc3nccs3)n2)CCC(Oc2cccc(Cl)c2F)CC1` (stereo not given), “inactive”.
For the molecule `CC[C@H](CO)Nc1nc(NCc2ccccc2)c2ncn(C(C)C)c2n1`, the Potency is 18.7 µM (active).
Turning to `CC1(C)CCC(c2ccc(Cl)cc2)=C(CN2CCN(c3ccc(C(=O)NS(=O)(=O)c4ccc(N[C@H](CCN5CCOCC5)CSc5ccccc5)c(S(=O)(=O)C(F)(F)F)c4)cc3)CC2)C1`, the Potency is 0.0833 µM (active).
With `CC[C@H]1CN2CCc3cc(OC)c(OC)cc3[C@H]2C[C@@H]1C[C@@H]1NCCc2cc(OC)c(OC)cc21` the figure was 0.264 µM (active).
With `CN(C)c1nc(Cc2ccc(NC(=O)c3ccc4ccccc4c3)cc2)nc(Cl)c1CC(=O)O` the entry was “inactive”; with `Cc1cc(Nc2cc(N3CCN(C)CC3)nc(C=Cc3ccccc3)n2)n[nH]1`, 38.2 µM (active); with `CN1CCN(c2cc(C(=O)Nc3ccc4c(c3)-c3c(c(C(N)=O)nn3-c3ccc(F)cc3)CC4)c(Cl)cn2)CC1`, 2.35 µM (active).
`CCS(=O)(=O)c1cccc(-c2cc(C(=O)NC3CCN(C)CC3)c(C)c3[nH]c4ncc(C)cc4c23)c1`: the Potency was 4.69 µM (active).
In the case of `CC(C)(O)c1cc2nc(-c3cnc(N)nc3)nc(N3CCOCC3)c2s1`, the Potency is 0.418 µM (active).
